Assay results reported in the supplement of paper PMC6555819.

Each sequence was assayed on VDR:RXRa (NR concentration 270 nM, RXRa partner concentration 90 nM) (assay: PBM binding z-score (relative to random genomic background probes); higher = stronger binding; sequences stand for … in GC…GCGATTGACAGCGTAGAATGAAGG).
Description: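 Protein-binding microarray (Agilent 4x180K custom design, double-stranded 60-nt probes: 5' GC cap, 34-nt variable region, 24-nt constant primer region; full probe sequence given). Purified or IVT nuclear receptor:RXRα heterodimers (3:1 NR:RXRα, mostly 270:90 nM) or homodimers were incubated for 1 h in PBS with 2% milk and no ligand, then detected with Alexa488 antibodies. Fluorescence from o1-orientation probes (~5 replicates averaged) was converted to z-scores against 500 random hg19 background probes. Variable regions are seed direct-repeat (DR0–DR5) sites, all their single-nucleotide variants and half-site ablations.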
TTACCGAGGTGAGCTGAGGTCGTTGATCCAACTC showed a PBM binding z-score of 4.51.
In the case of GCAGACAGGTGAAACGCAGGTAACTCAGGGTGGC, the PBM binding z-score is reported as -0.544.
CGCGAAAGGTCGGTTGAGGTGAGTATACGGATAA showed a PBM binding z-score of 2.25.
For TGTCACAGTTCAAAGGTAACGTAAGTATCCACAC, the PBM binding z-score was 3.28.
CAAACTAGGTCACAGAGGTCATAGTCCGTGCGTA gave a PBM binding z-score of 8.31.
In the case of AGAATGAGGATATTAAGATCAGGGAATTGCGGTC, the PBM binding z-score is reported as -0.178.
For CGAACTCGGTCATTGACAGGACAGTGAATAGTAA, the PBM binding z-score was 0.452.
Sequence CCTGACGGGTCAAGGTTATAGCACGGGTGGTACG has a PBM binding z-score of 2.74.
TCATGTAGATCAGCAGGTTAAGAAAGCTGGCCAA gave a PBM binding z-score of 0.442.
Sequence CGAACTTGGTCATCCAGGACAGTGAATACATTGA has a PBM binding z-score of 1.59.
CGTCAAAGTTCAAGGTAACGAAACAGAAAGCAGC gave a PBM binding z-score of 3.7.
Sequence GCTTGTAGATCAAGGTTAGGAAAGACTAAGCTAA has a PBM binding z-score of -0.45.
With ATATGTAGGTTACATCCGGGTCAATCAGGCTATG the PBM binding z-score was 3.59.
For ATCTCTAGGTAACCACGTTCAGTGAATGCCGAAC, the PBM binding z-score was 0.175.
In the case of CCTATTAGTTGACCATAAGGGCAACTGAAGCTCG, the PBM binding z-score is reported as 1.08.
Work on GAAGACAGGTGAAACGCAGGTAACTCAGGGTGGC yielded a PBM binding z-score of -0.438.
In the case of TAGCCTAGGTCAGATCGGGCCAGTACACGCTATA, the PBM binding z-score is reported as 0.906.
Sequence CGAACTAGGTCACGAAAGGTCAAAGTCGAATGAC has a PBM binding z-score of 6.89.
In the case of TTACCAAGGTGCAGGTCGTTGATCCCTCTGTAGA, the PBM binding z-score is reported as 0.558.
Work on TTACCAAGGTGAAAGGTCGTTGGTGCACGCCTTG yielded a PBM binding z-score of 3.5.
CTCGAAAGGTCGTACTCAGGTGAGTATACCAAAC gave a PBM binding z-score of 3.52.
For ATCTCTAGGTAAACAAGTTCAGTGAATGCCGAAC, the PBM binding z-score was 4.
Sequence TGAATTAGGTTATAAGATCAGGGAACGTTGCAAA has a PBM binding z-score of -0.0623.
AGTCAAAGTGCACTAGGTAACGTAAGATTCAGCT gave a PBM binding z-score of 0.166.
In the case of ACTATTAGTTGACTGAGGGCAACCGATACGACGC, the PBM binding z-score is reported as 2.41.
With GCTGCTAGGTCAACTCATGGTCAGCTAAAGCTCG the PBM binding z-score was 1.71.
With CCTCCTAGGTCATGGTCAGCTAATCTACAGTATG the PBM binding z-score was 1.93.
CTCGAAAGGTCGTGCTCTGGTGAGTATACCAAAC gave a PBM binding z-score of 3.19.
Sequence ATCTCTAAGTAAAAGTTCAGTGAATCCCGAGGAT has a PBM binding z-score of 1.05.
With TAGCCTAGGTAAGATCGGGCCAGTATACGCTATA the PBM binding z-score was -0.645.
For CGTCCAAGGTCGATGCTAGGTCAGTGAAAGCATT, the PBM binding z-score was 2.26.
CCAACTAGGTCACGAAAGGTCAAAGTCGAATGAC was tested, and the PBM binding z-score was 6.81.
Sequence CGTCCAAGGACATAGGAGGTCAGTGAAGACAGAT has a PBM binding z-score of 2.2.
For CCTACTGGGGCATAAGGTTACCATAAGCCAGCCC, the PBM binding z-score was 0.27.
For CCTTACGGGTCACTGACAAGTTATAGCATTTGGA, the PBM binding z-score was 3.07.
Sequence TCTCGGAGGGCACGAAAGGTCAGAGCTCGACATC has a PBM binding z-score of 4.66.
Work on CCTCCAAGGTCAAGGTCAGTGAAAGAGACTCGAA yielded a PBM binding z-score of 4.69.
CGTCCAAGGTTAGAGAGGTCAGTGAATGCCGAGT showed a PBM binding z-score of 5.7.
CCTGCTATGTCAATGGTCAGCTAAAGCAGCTCGC showed a PBM binding z-score of -0.397.
ATCTCTAGGTAACAAAGTTCAGTGAATGCCGAAC showed a PBM binding z-score of 3.18.
